Test results published in PubChem BioAssay.
Calls of active or inactive are those of the source.

How the values were obtained:
Albumin (Bos taurus) = Albumin (Bos taurus) (UniProt P02769); assay: bovine serum albumin binders on microarray, profiling panel, artefact control for SMM control protein annotation, biochemical, small-molecule microarray, Alexa647 label, 635/667 nm fluorescence (AID 1118); settings: BSA-A647 binding, fluorescence 635 nm, higher = more signal;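 also: score merges 667 nm emission intensity and signal-to-noise per printed compound spot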
Sequence of Albumin (Bos taurus) (P02769 whole entry, looked up): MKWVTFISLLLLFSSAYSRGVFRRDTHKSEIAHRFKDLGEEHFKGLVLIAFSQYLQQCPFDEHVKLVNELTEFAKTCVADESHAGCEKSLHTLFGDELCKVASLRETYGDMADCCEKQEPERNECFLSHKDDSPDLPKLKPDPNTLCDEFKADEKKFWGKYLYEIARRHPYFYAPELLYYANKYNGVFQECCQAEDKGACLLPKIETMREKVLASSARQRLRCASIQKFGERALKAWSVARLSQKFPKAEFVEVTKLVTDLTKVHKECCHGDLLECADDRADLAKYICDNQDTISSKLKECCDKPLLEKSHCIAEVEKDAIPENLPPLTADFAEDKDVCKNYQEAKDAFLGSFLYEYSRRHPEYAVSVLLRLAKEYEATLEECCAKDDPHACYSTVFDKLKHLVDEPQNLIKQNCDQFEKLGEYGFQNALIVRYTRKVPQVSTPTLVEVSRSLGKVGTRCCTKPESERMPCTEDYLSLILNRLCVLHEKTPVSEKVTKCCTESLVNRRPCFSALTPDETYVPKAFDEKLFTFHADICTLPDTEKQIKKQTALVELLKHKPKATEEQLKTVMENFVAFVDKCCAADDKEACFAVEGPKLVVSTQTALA

[1] = small-molecule microarray binders of probe aXIP, primary screen, biochemical, NeuroSMM set, 635/667 nm fluorescence (AID 1119); settings: higher = more signal, called active from +8 up or from −8 down;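 also: probe is the protein aXip251-270 applied at 1 µg/mL to compound-printed slides; binding of probe to printed compounds measured as 667 nm fluorescence plus signal to noise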
[2] = small-molecule binders of probe aNOTCH3, primary screen, biochemical, small-molecule microarray, 635/667 nm fluorescence (AID 1120); settings: higher = more signal;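 also: probe is a biotin-tagged antibody raised against NOTCH3 rather than NOTCH3 protein; score merges spot fluorescence near 667 nm with spot signal to noise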
[3] = small-molecule binders of probe aNOTCH2, primary screen, biochemical, small-molecule microarray, 635/667 nm fluorescence (AID 1121); settings: higher = more signal;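 also: score merges feature fluorescence read at 667 nm with its signal to noise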
[4] = biological target: Carbonic anhydrase 2 (Homo sapiens) (UniProt P00918); assay: CAII small-molecule binders, profiling panel, biochemical, small-molecule microarray, Alexa647-labelled CAII (AID 1122); settings: CAII-A647 binding fluorescence, higher = more signal
[5] = COS7 lysate on small-molecule microarray, probe aHis, 635 nm (AID 1123); settings: COS7 cell lysate, fluorescence, higher = more signal;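 also: z-score combines 667nm fluorescence intensity with signal-to-noise per printed compound spot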
[6] = compound binding in COS7 lysate, probe aLAP1, primary screen, cell lysate, small-molecule microarray (AID 1124); settings: probe aLAP1, fluorescence, higher = more signal;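 also: lysate comes from COS7 cells expressing LAP1 and is applied at 0.3 µg/mL; score merges spot fluorescence near 667 nm with signal-to-noise over triplicate slides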
Sam68 (KHDRBS1) = assay: Sam68 small-molecule binders, primary screen, biochemical, small-molecule microarray, 635 nm fluorescence (AID 1125); settings: small-molecule microarray binding, higher = more signal;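 also: score merges 667 nm channel intensity with signal to noise over triplicate slides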
[7] = test system: Chordin-like protein 2 (CHRDL2); assay: CHRDL2 small-molecule binders, primary screen, biochemical, small-molecule microarray, 635 nm fluorescence (AID 1126); settings: small-molecule microarray binding, fluorescence 635 nm; higher = more signal;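 also: printed compound slides probed with Chrdl2 protein at 4 µg/mL for 1 h at 4 C; score merges 667 nm emission intensity with signal to noise over three replicate slides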
[8] = biological target: Concanavalin-A (Canavalia ensiformis) (UniProt P02866); assay: ConA small-molecule binders, primary screen, artefact control for SMM control protein annotation, biochemical, small-molecule microarray, Alexa647 label, 635 nm (AID 1127); settings: ConA-A647 binding fluorescence, higher = more signal;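 also: z combines 667 nm emission intensity with signal-to-noise across three replicate slides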
Sequence of Concanavalin-A (Canavalia ensiformis) (P02866 whole entry, looked up): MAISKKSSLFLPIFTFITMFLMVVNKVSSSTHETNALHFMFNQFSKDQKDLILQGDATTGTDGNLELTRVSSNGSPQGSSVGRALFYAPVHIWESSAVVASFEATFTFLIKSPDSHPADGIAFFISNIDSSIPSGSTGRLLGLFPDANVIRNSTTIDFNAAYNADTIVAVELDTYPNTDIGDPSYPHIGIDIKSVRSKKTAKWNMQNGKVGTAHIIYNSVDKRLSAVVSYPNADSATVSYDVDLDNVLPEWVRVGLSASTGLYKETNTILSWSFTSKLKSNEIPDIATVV

[9] = anti-His antibody binders, primary screen, artefact control for SMM control protein annotation, biochemical, small-molecule microarray, 635 nm fluorescence (AID 1128); settings: anti-His Alexa647 antibody binding, higher = more signal;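 also: score merges feature fluorescence with signal-to-noise for each printed compound spot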
[10] = test system: Human papillomavirus type 1a E7 protein (residues 1-88); assay: HPV1a E7 small-molecule binders, primary screen, biochemical, small-molecule microarray, residues 1-88, 635 nm (AID 1129); settings: small-molecule microarray binding, fluorescence 635 nm; higher = more signal
[11] = biological target: Focal adhesion kinase 1 (Homo sapiens) (UniProt Q05397); assay: small-molecule microarray binders of FAK, primary screen, biochemical, 635/667 nm fluorescence, BSA, DTT (AID 1130); settings: PTK2 binding, 635 nm fluorescence, higher = more signal;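 also: composite of spot emission at 667 nm and signal to noise over triplicate slides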
Sequence of Focal adhesion kinase 1 (Homo sapiens) (Q05397 whole entry, looked up): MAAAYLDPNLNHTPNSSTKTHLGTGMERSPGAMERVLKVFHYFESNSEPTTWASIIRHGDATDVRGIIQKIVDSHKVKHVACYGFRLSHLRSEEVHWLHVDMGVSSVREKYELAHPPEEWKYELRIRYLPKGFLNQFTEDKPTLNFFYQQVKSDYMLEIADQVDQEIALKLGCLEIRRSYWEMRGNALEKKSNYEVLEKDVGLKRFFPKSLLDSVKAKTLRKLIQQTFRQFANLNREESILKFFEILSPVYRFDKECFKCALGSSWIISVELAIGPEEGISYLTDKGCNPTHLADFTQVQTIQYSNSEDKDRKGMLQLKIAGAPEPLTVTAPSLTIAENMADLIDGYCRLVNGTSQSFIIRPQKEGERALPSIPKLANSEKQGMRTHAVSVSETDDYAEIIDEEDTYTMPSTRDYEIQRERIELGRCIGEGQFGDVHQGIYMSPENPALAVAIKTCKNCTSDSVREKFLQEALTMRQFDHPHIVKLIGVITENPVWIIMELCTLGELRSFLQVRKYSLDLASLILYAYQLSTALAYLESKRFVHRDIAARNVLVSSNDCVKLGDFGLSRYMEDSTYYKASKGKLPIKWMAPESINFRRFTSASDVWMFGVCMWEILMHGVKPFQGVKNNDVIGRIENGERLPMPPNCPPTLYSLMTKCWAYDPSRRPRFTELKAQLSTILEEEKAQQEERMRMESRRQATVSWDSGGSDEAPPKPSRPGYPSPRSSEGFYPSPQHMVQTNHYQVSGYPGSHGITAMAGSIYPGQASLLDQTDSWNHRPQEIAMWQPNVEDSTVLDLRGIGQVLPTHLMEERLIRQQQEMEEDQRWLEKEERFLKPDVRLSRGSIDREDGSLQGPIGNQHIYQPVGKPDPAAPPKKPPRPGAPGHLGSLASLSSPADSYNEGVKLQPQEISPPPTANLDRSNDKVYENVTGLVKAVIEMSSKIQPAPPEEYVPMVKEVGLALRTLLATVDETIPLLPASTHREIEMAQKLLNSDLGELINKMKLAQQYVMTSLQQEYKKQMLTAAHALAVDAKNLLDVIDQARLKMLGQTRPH

[12] = test system: Fibrinogen (Alexa647-labelled); assay: fibrinogen binders on compound microarrays, profiling panel, artefact control for SMM control-protein annotation, biochemical, small-molecule microarray, 635/667 nm fluorescence (AID 1131); settings: fibrinogen-A647 binding fluorescence, higher = more signal;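 also: z-score merges 667 nm fluorescence with per-spot signal-to-noise over triplicate slides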
[13] = biological target: Follistatin (Homo sapiens) (UniProt P19883); assay: follistatin binders on small-molecule microarrays, primary screen, biochemical, small-molecule microarray, 635/667 nm fluorescence (AID 1132); settings: FST binding, 635 nm fluorescence, higher = more signal
Sequence of Follistatin (Homo sapiens) (P19883 whole entry, looked up): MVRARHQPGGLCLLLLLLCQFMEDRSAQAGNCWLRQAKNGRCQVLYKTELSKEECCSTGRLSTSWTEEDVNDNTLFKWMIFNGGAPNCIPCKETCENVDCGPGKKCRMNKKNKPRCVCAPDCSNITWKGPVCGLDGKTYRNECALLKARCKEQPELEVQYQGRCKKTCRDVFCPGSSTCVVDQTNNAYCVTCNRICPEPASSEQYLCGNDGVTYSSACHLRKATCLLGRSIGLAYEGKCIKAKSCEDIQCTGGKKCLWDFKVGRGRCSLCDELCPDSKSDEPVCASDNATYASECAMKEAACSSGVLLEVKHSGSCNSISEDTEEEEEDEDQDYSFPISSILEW

[14] = biological target: Fibroblast growth factor 2 (Homo sapiens) (UniProt P09038); assay: FGF2 binders on small-molecule microarrays, primary screen, biochemical, small-molecule microarray, 635/667 nm fluorescence (AID 1133); settings: small-molecule microarray binding, FGF2, fluorescence 635/667; higher = more signal
Sequence of Fibroblast growth factor 2 (Homo sapiens) (P09038 whole entry, looked up): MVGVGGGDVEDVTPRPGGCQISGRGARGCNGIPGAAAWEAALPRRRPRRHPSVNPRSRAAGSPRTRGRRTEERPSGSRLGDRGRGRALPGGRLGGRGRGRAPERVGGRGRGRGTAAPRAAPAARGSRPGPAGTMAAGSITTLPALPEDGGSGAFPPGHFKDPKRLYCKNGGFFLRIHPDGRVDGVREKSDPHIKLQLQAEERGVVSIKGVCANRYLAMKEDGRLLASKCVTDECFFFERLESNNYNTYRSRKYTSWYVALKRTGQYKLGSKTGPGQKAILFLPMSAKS

[15] = mitochondrial membrane potential change in A549 cells, profiling panel, cell-based, JC-1 fluorescence, basal, 24 h, 100 nL (AID 1138); settings: higher = more signal;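 also: A549 lung adenocarcinoma cells under basal conditions with no added stimulus; test concentration not given here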
Lefty1 = Lefty1 binders on small-molecule microarrays, primary screen, biochemical, small-molecule microarray, 635/667 nm fluorescence (AID 1139); settings: small-molecule microarray binding, fluorescence 635/667; higher = more signal
[16] = test system: wheat germ agglutinin (Triticum aestivum), Alexa647-labelled; assay: wheat germ agglutinin binders on compound microarrays, profiling panel, artefact control for SMM control-protein annotation, biochemical, small-molecule microarray, 635/667 nm fluorescence (AID 1140); settings: WGA-A647 binding, 635 nm fluorescence, higher = more signal;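 also: score merges 667 nm feature emission with signal to noise over triplicate slides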
[17] = biological target: Luciferin 4-monooxygenase (Photinus pyralis) (UniProt P08659); assay: firefly luciferase enzyme inhibitors, primary screen, biochemical, luminescence, purified enzyme, 2006 set (AID 1141); settings: SteadyGlo luminescence, 30 min, higher = more signal, called active from +8 up or from −8 down;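 also: cell-free assay with purified firefly luciferase at 100 ng per well in PBS; test concentration not given here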
Sequence of Luciferin 4-monooxygenase (Photinus pyralis) (P08659 whole entry, looked up): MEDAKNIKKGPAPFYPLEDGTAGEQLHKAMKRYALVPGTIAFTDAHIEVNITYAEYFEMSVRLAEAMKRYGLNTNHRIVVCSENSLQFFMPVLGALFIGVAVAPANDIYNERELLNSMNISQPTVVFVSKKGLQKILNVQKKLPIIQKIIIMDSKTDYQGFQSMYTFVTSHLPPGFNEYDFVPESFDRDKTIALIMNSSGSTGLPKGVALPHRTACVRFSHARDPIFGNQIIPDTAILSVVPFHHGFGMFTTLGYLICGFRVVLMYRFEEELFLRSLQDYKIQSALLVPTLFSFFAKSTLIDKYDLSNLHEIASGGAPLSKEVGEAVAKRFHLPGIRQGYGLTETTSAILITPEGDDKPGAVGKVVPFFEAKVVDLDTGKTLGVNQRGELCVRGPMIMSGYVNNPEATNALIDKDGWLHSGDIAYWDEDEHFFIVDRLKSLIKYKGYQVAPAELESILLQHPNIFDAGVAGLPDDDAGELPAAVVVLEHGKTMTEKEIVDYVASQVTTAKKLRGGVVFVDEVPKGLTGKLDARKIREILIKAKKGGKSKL

| Compound | composite z-score (Albumin (Bos taurus)) | composite Z-score [1] | composite z-score [2] | composite z-score [3] | composite z-score [4] | composite z-score [5] | composite z-score [6] | composite z-score (Sam68 (KHDRBS1)) | composite z-score [7] | composite z-score [8] | composite z-score [9] | composite z-score [10] | composite z-score [11] | composite z-score [12] | composite z-score [13] | composite z-score [14] | z-score [15] | composite z-score (Lefty1) | composite z-score [16] | z-score [17] |
| --- | --- | --- | --- | --- | --- | --- | --- | --- | --- | --- | --- | --- | --- | --- | --- | --- | --- | --- | --- | --- |
| C=CCNC(=O)[C@H]1[C@@H]2C(=O)O[C@@H](c3ccccc3)[C@@H](c3ccccc3)N2[C@@H](c2ccc(OCCO)cc2)[C@]12C(=O)N(C(=O)OCCOC)c1ccc(C#CCC(C(=O)OC)C(=O)OC)cc12 | 0.738 | 0.245 (inactive) | 0.327 | 0.0654 | 0.702 | 2.67 | 1.44 | 1.16 | 0.6 | 1.12 | 0.302 | 1.2 | 0.227 | 0.94 | 1.27 | 0.252 | -0.933 | 1.27 | 1.26 | -0.515 (inactive) |
| [N-]=[N+]=NCc1ccccc1C[C@@]1(C(N)=O)N=C(c2ccc(OCCCO)cc2)O[C@@H]1c1ccccc1N=[N+]=[N-] | 0.873 | -0.254 (inactive) | 0.0065 | 0.0368 | 0.63 | 2.8 | 0.197 | 0.816 | 0.0247 | 1.12 | 1.16 | 1.24 | 0.0254 | 0.991 | 0.102 | -0.131 | 0.306 | -0.804 | 0.68 | -5.46 (inactive) |
| CO[C@H]1O[C@H](CO)[C@@H](OC(=O)Nc2ccccc2)[C@@H]2OC(=O)[C@@H](Cc3ccccc3)C/C=C/C[C@H](Cc3ccccc3)C(=O)O[C@@H]12 | 0.0558 | 0.547 (inactive) | 0.106 | -0.0486 | 0.315 | 0.923 | 0.79 | 0.296 | -0.0529 | -0.216 | 2.4 | 0.426 | 0.348 | 0.0766 | 0.661 | 0.0861 | -0.282 | 0.449 | 0.95 | -0.283 (inactive) |
| COCCCNC(=O)[C@@]1(Cc2ccccc2I)c2ccccc2C(=O)N(Cc2ccccc2OC)[C@H]1c1ccc(CO)cc1 | -0.685 | 0.0679 (inactive) | -0.134 | -0.14 | 0.542 | 2.31 | -0.143 | 0.614 | -1.82 | 0.911 | 3.03 | 1.18 | 0.0958 | 0.198 | -0.268 | -0.39 | 1.93 | -1.26 | 0.214 | -0.773 (inactive) |
| CCCCCN1CC=CC23O[C@@H]4/C=C\CCCOC(=O)C4[C@H]2C(=O)N(CCCCCO)[C@@H]3C1=O (stereo not given in full) | -0.191 | -0.594 (inactive) | -0.233 | -0.182 | 0.777 | -1.89 | -0.682 | -0.178 | -0.801 | -0.691 | 0.163 | -0.766 | -0.565 | -0.832 | -0.38 | -1.11 | 0.27 | -0.0788 | -0.662 | -3.1 (inactive) |
